This excerpt belongs to a sample that is enriched for hits.
12-LOX inh = inhibitors of human 12S-lipoxygenase ALOX12; P18054; purified 12hLO, xylenol orange hydroperoxide absorbance; Potency, µM (series often up to 108 µM), actives largely listed as inhibitors; 1.1% of 580,000 active
Target sequence (P18054 whole entry, looked up): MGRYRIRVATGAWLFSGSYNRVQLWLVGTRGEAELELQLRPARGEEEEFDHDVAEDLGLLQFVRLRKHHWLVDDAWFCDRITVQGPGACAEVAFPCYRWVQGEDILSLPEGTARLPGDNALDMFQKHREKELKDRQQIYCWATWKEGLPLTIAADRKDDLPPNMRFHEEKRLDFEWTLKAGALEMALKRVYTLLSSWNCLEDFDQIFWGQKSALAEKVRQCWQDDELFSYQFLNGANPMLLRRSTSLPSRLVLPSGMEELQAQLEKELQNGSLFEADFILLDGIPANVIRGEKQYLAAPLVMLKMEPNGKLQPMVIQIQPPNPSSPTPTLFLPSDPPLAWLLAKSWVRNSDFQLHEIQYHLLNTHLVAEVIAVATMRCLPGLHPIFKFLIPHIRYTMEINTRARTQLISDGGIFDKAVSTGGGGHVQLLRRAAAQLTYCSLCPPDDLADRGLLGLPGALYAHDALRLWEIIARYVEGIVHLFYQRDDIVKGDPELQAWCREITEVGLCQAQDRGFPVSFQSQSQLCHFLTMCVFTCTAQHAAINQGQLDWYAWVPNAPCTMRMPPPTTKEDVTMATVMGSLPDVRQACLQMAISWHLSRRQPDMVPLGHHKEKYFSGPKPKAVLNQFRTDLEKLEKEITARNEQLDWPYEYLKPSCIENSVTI
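Purified human 12hLO at 150 nM in 25 mM Hepes, 0.01% Triton X-100, pH 7.0, preincubated 15 min at room temperature with compound. Reaction started with 40 uM arachidonic acid, 30 min at room temperature. Hydroperoxide measured by Fe-xylenol orange, 573/405 nm absorbance ratio.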
DT40 TDP1 CPT = growth inhibition of DT40 Tdp1-/-;hTDP1 cells with camptothecin (screen for TDP1 inhibitors) | AID 686979 | chicken DT40 Tdp1-/-;hTDP1 cells + 20 nM CPT, ATP luminescence, 48 h | Potency, µM (top dose mostly 46.2 µM), hits mostly inhibitors | 12% of 420,000 active; further: nearly all actives have a fitted effect of over 55% in size
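Chicken DT40 Tdp1-/- cells stably complemented with human TDP1 were seeded at 400 cells/well in medium containing 20 nM camptothecin, exposed to pin-transferred compounds, and grown at 37 °C for at least 48 hr. Viability was read as ATP luminescence.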
HT1080NT lethal = kills 2HG-producing HT-1080-NT fibrosarcoma cells; HT-1080-NT fibrosarcoma viability, CellTiter-Glo ATP luminescence, 48 h; Potency, µM (titrated, usually from 46.1 µM), hits mostly cytotoxic; 1.6% of 360,000 active; AID 686970;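 further: NT is the 2HG producing partner of a matched IDH1 knockdown line; nearly all actives have a fitted effect of over 55% in size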
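Fibrosarcoma NT cells, 750 per well in 5% FBS RPMI, were exposed to compound for 48 hours. Viability: CellTiter-Glo luminescence.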
DT40 TDP1 no CPT = qHTS for Inhibitors of human tyrosyl-DNA phosphodiesterase 1 (TDP1): qHTS in cells in absence of CPT; Potency, µM (series often up to 46.2 µM), most hits filed as inhibitors; 15% of 420,000 active; DT40 Tdp1-/- hTDP1 cells, no CPT, ATP luminescence, 48 h; further: nearly all actives have a fitted effect of over 55% in size
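Luminescent ATP content (CellTiter-Glo) served as the growth readout. Knockout chicken DT40 cells expressing human TDP1 were exposed to compounds without camptothecin for a minimum 48 hr at 37 °C.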
IL1B secr inh = inhibitors of inflammasome signaling (IL-1 beta secretion) | THP-1 LPS/ATP IL-1B secretion, AlphaLISA, 16 h; active compounds read low | activity change, % at 57.5 µM | 4.7% of 360,000 active; in the data active means activity change below about -50%; inconclusive means mostly about -30% to -49%
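THP-1 cells pretreated 1 hr with compounds (up to 57.5 uM final), then stimulated with LPS (250 ng/mL final) plus ATP (1.25 mM final); secreted IL-1B measured by AlphaLISA after 16 hr, decreased signal indicating inhibition.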
HT1080 IDH1KD tx = toxicity to HT-1080 IDH1 knockdown cells (counter line); HT-1080 IDH1 knockdown viability, ATP luminescence, 48 h; Potency, µM (top dose mostly 46.1 µM), actives largely listed as cytotoxic; 2% of 360,000 active; AID 686971
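IDH1KD HT-1080 cells, 750/well, RPMI + 5% FBS; compound pinned after 2 h settling; 48 h, 37 °C; CellTiter-Glo luminescence; % activity normalised to DMSO and no-cell wells; curves fitted, classed by r2 and efficacy.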
Numbers stand for hits; – = inactive; ? = inconclusive; · = no result shown. Unless noted, the call rests on the fitted dose curve; in most records, active means well fitted curve in the direction sought with a large enough effect; inconclusive means small, poorly fitted or top-dose-only effect, or another doubt; inactive means no such curve, though single readings can be large; an effect the other way counts as inactive or inconclusive.

SMILES	12-LOX inh	DT40 TDP1 CPT	HT1080NT lethal	DT40 TDP1 no CPT	IL1B secr inh	HT1080 IDH1KD tx
O=C(c1ccc2c(c1)N(Cc1cccc(F)c1)C(=O)c1ccccc1S2)N1CCCC1	?	21µM	·	?	·	·
CCn1nnnc1SCc1cc(=O)oc2cc(C)ccc12	–	·	·	·	·	·
CCCc1ncncc1C(=O)N[C@H]1CN(S(C)(=O)=O)C[C@@H]1C(C)C	–	·	·	·	·	·
N#Cc1ccc(C23CC4(C2)[C@H](CN(Cc2ccc(-c5ccccc5)cc2)[C@@H]4c2ccccc2)C3c2ccc(Cl)nc2)cc1 (some centres not stated)	–	?	–	?	–	–
Cc1cccc(-n2nc(-c3c(C)nc4scc(CC(=O)N5CCOCC5)n4c3=O)cc2C)c1	–	·	·	·	·	·
O=[N+]([O-])c1ccc2[nH]c(O)c(N=NC(=S)Nc3cccnc3)c2c1	?	–	–	–	–	–
CCN(Cc1ccccc1)C(=O)[C@@H]1CCC(=O)N[C@@H]1COC	–	·	·	·	·	·
O=C(Nc1cc(Cl)ccc1N1CCOCC1)c1ccc(N2CCCCC2)c([N+](=O)[O-])c1	–	?	–	?	–	–
O=C1CCC/C(=N/Nc2ccc(Cl)cc2)C1	?	16µM	–	7.3µM	–	–
O=C(O)CC1NC(=S)N(Cc2ccccc2)C1=O (configuration not stated)	?	21µM	–	18µM	–	–
CC(CC(=O)NNC(=O)CC1CCCCC1)CC(=O)Nc1cccc(Br)c1 (configuration not stated)	–	·	·	·	·	·
Cc1nn(-c2ccccc2)c(OC(=O)c2ccccc2Br)c1S(=O)(=O)c1ccccc1	–	–	·	–	·	·
CCOC(=O)C1=C(CN2CCN(c3cc(C)ccc3C)CC2)NC(=O)NC1c1ccc(Cl)cc1 (configuration not stated)	–	?	·	16µM	·	·
COc1ccc(/C=N/OC(=O)Nc2ccccc2)cc1[N+](=O)[O-]	–	–	–	–	–	–
CCCCC(=O)OCC(=O)Nc1ccc(SC(F)F)cc1	–	–	–	–	–	–
Cc1ccc(C(=O)C2CCN(c3nccc(C(F)(F)F)n3)CC2)c(C)c1	–	·	·	·	·	·
Fc1cccc(-c2cc3nc4c(c(N5CCOCC5)n3n2)CCCC4)c1	–	18.4µM	–	?	–	–
O=C(NCc1ccc(F)cc1F)[C@@H]1CCCN1C(=O)[C@@H]1CCCN1C(=O)c1ccccc1	–	–	–	–	-95	–
COc1cccc2c1O/C(=N\O)C(C(=O)Nc1ccc(C)cc1)C2 (configuration not stated)	–	5.8µM	?	5.2µM	–	15µM
CCOC(=O)[C@H]1[C@H]2COc3ccc(Cl)cc3[C@@H]2N2C(=O)c3ccccc3NC(=O)[C@@]12C	–	?	–	?	–	–
CCC(CO)Oc1cc(NCc2ccc(O)cc2)c2ncn(C(C)C)c2c1 (configuration not stated)	–	?	–	–	–	–
COc1c(C(=O)Nc2ccc(Br)cn2)ccc2ccccc12	–	–	–	–	–	–
NC(=S)NN=C1CSSC1	·	7.3µM	?	3.7µM	-100	?
Cc1ccc(NC(=O)C(C)Oc2ccccc2)cc1S(=O)(=O)N1CCCCCC1 (configuration not stated)	–	?	–	23µM	–	–
COC(=O)c1cc(NS(=O)(=O)c2ccc3c(c2)OCCO3)ccc1Cl	–	·	·	·	·	·
SMILES	12-LOX inh	DT40 TDP1 CPT	HT1080NT lethal	DT40 TDP1 no CPT	IL1B secr inh	HT1080 IDH1KD tx
O=C(Nc1nnc(-c2ccc3c(c2)CCCC3)o1)c1ccccc1	?	5.17µM	?	5.8µM	–	?
CCOc1ccc(NC(=O)CSc2oc(-c3ccc(F)cc3)nc2S(=O)(=O)c2ccc(C)cc2)cc1	–	5.8µM	·	6.51µM	·	·
Cc1cccc(CN2CCCCCCNC(=O)CC2c2ccccc2)c1 (configuration not stated)	–	·	·	·	·	·
CC(C)NC(=O)c1ccc(C2SCCS2)cc1	–	·	·	·	·	·
Cc1cc(C)c2cc(C#N)c(NCCCN)nc2c1	–	?	?	20.6µM	–	–
CCCCCC(=O)N1C[C@H](n2cc(-c3ccc(F)cc3)nn2)[C@@H](O)C[C@@H]1c1ccc(OC)cc1	–	–	–	–	–	–
O=C(Cn1c2ccccc2c(=O)c2ccccc21)Nc1ccccc1F	?	13µM	–	?	–	–
COc1ccc(CN2CCCCCC2)cc1OC	2µM	–	–	–	–	–
COCCNc1nc(Oc2ccccc2)c2sccc2n1	–	29µM	–	23µM	–	–
O=C(CCN1C(=O)/C(=C/C=C/c2ccccc2)SC1=S)Nc1ccccn1	?	16µM	?	?	–	–
O=C1COc2ccc(-c3ccoc3)nc2CN1Cc1ccc(C(F)(F)F)cc1	39.8µM	·	·	·	·	·
COc1cc(NC(=O)N2CCc3nc(Nc4cc(Cl)cc(Cl)c4)ncc3C2)cc(OC)c1OC	–	23µM	?	?	?	?
Cc1ccc(-c2nnc(N3CCCCC3)c3ccccc23)cc1S(=O)(=O)N(C)C	–	23µM	–	?	-57	–
COC(=O)[C@H](Cc1ccc(OC)cc1)NC(=O)[C@@H]1CN(C(=O)c2cccc(F)c2)CCN1C(=O)N1CCOCC1	–	·	·	·	·	·
N#Cc1ccc(OCc2ccc(C=O)o2)cc1	–	·	·	·	·	·
CCOc1ccc(-c2n[nH]c(=S)c3ccccc23)cc1	–	23µM	–	?	–	–
COC(=O)c1ccccc1NS(C)(=O)=O	–	–	–	–	–	–
CCc1ccc(-c2nc(SC(C(=O)N(C)C)c3ccccc3)n[nH]2)cc1 (configuration not stated)	–	·	·	·	·	·
CCc1ccc(-n2ccc3nc(N4CCCC4)ncc3c2=O)cc1	–	·	·	·	·	·
Clc1ccc2c(NCCNC3CCCCC3)ccnc2c1	?	16µM	15µM	15µM	-95	21µM
O=c1ccc(=O)n(-c2ccccc2)[nH]1	–	16.4µM	–	?	–	–
CCOc1cc(C(=O)OCC(=O)Nc2ccc(F)cc2F)ccc1OCC(=O)N1CCCCC1	–	·	·	·	·	·
COc1ccc(S(=O)(=O)NCc2ccc(C(=O)N3CCc4ccccc4C3)cc2)cc1	–	23µM	–	23µM	–	–
